High-throughput results as filed in PubChem BioAssay.
Tg IFNy HTS: T. gondii growth inhibition under IFN-gamma; Toxoplasma gondii growth in IFN-gamma-treated host cells; active compounds read low; activity change, negative = inhibition, % (test concentration not listed); actives 3.8% (n = 69,000); AID 1259416; in the data active means activity change below about -70%, passing the limit was not always enough;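 further: host cells are HeLa cells infected with Toxoplasma gondii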
Active calls of the source: *; i = inactive; ! = repeats disagree. The full list was thinned out, with hits kept by preference.

SMILES	Tg IFNy HTS
Cc1oc(-c2ccc(C(=O)NCCC3=CCCCC3)cc2)nc1CN1CCN(c2ccccc2)CC1	-49.9
Fc1cccc(-c2ncnc3c2CCN(CC2CCOC2)CC3)c1 (stereo not given)	-41.6
CC1(C)C(=O)N=C2c3ccccc3C(=O)C(=O)C21 (stereo not given)	-87.9*
CCOCC(=O)N1C[C@@H]2CN(c3cnccn3)CC[C@H]2C1	-53.3
COc1ccc(C2NC(C(=O)O)Cc3c2[nH]c2ccccc32)cc1CN1CCN(c2ccc(F)cc2)CC1 (stereo not given)	1.7
Cn1c(CNS(=O)(=O)c2ccc(Cl)cc2)cc2ccccc21	32.7
Cc1cc(C)c2c(n1)sc1c(=O)n(N)c(C)nc12	-22.4
CCOc1ccc(-c2nc(Cn3nnc(C(=O)Nc4cc(OC)ccc4OC)c3C)c(C)o2)cc1	81.5
Cc1ccc(-c2nc(CCNC(=O)C(=O)Nc3ccc([N+](=O)[O-])cc3)cs2)cc1	112.8
CS(=O)(=O)N1CCCc2ccccc2C1c1ccnc(Oc2cccnc2)c1 (stereo not given)	-14.3
Cc1oc(-c2cccc(Cl)c2)nc1CN(C)CC1(CO)CCOCC1	5.6
Cc1[nH]cnc1-c1nccn1Cc1scnc1-c1ccccc1	5.8
COCCNC(=O)[C@H]1C[C@@H]2OCC[C@@H]2N(Cc2ccoc2)C1	157.1
COC(=O)c1sc2ccccc2c1OC(=O)c1cccnc1Oc1ccccc1	82.4
CCn1nc(C(C)C)cc1-c1n[nH]c(CCc2ccccc2)n1	-27.8
COc1ccccc1-c1nc(Cn2ccn3nc(-c4ccccc4)cc3c2=O)c(C)o1	45.5
C=CCN1C(=O)COC2(CCN(Cc3cnn(C)c3)CC2)C1C (stereo not given)	-78.2*
Nc1[nH]nc2nnc(-c3c(-c4ccccc4)nn4ccccc34)cc12	-44.9
Cc1ccc2nc(CN(C)Cc3cnc(N4CCOCC4)nc3)[nH]c2c1	7.3
CCOc1ccccc1NC(=O)CC(=O)N1CC=CC1C(C)C (stereo not given)	2.5
C[C@H](Oc1cc(-c2cnn(C3CCNCC3)c2)cnc1N)c1c(Cl)ccc(F)c1Cl	2.7
COc1ccc(-c2nc(NCC3CCN(Cc4cccc(C)c4)CC3)c3ccccc3n2)cc1	-36.0
COc1ccc(-c2ccc(-n3cnnc3)nc2C)cn1	-88.3*
COc1cccc(-c2cccc(CN(C)Cc3cc(C)[nH]n3)c2)c1	-82.5*
C[C@H](Cn1nnc2ccccc21)NC(=O)c1cc(C(C)(C)C)nn1C	2.5
SMILES	Tg IFNy HTS
CCCCCCCc1nc2c(=O)[nH]c3ccccc3c2o1	-0.4
CC(=O)c1ccc(OC(=O)Cc2cc(F)cc(F)c2)cc1	-12.0
CCC(=O)N1CCCC(c2cnc(Nc3nccs3)cn2)C1 (stereo not given)	-28.8
Nc1nc(Cl)nc2c1ncn2[C@@H]1O[C@H](CO)[C@@H](O)[C@@H]1F	-73.9*
COc1cc(C)ccc1-c1c(-c2ccccc2)ncn1C(C)Cc1cnccn1 (stereo not given)	-4.2
O=C(NCCc1csc(C2CCN(C(=O)c3ccoc3)CC2)n1)C1CCC1	-2.0
COc1ccc(CN(C)Cc2nc(-c3cccc(Cl)c3)oc2C)cc1OC	-7.1
COCC(=O)Nc1cccc(-c2ccc3c(c2)OCO3)c1	37.8
COc1ccc2oc(=O)c(C(=O)Nc3c(C)n(C)n(-c4ccccc4)c3=O)cc2c1	28.8
Cc1cc(C)cc(NC(=O)C(=O)NCCc2csc(-c3cccc(F)c3)n2)c1	-92.2*
COc1ccc(C#Cc2cccc(-c3nc(C(=O)NCCCN4CCOCC4)cc4c3[C@@H](CCO)N(S(=O)C(C)(C)C)C4)c2)cc1OC (stereo not given in full)	23.3
Cc1cc(CN2CC3C[C@@H](O)CN3C[C@@H]2C)c(C)n1-c1ccc2c(c1)OCO2 (stereo not given in full)	1.8
O=C(Cc1ccccc1)N1CCC2(CC1)Nc1ccc(Cl)cc1-n1cccc12	60.7
CN(C)c1ccc(CNc2nc(-c3nnc(-c4ccc(Cl)cc4)o3)nc3ccccc23)cc1	128.7
Cc1nc2c(c(NC3CC3)n1)CCN(Cc1cnn(C)c1)CC2	-51.5
COC(=O)Nc1ccc(S(=O)(=O)Oc2ccc(C)cc2-n2nc3ccccc3n2)cc1	21.9
CO[C@@H]1CN(C)C(=O)c2cc(NC(=O)c3cnccn3)ccc2OC[C@H](C)NC[C@@H]1C	-34.9
CCOC(=O)c1cc(CC)sc1NC(=O)c1ccc2c(c1)OCO2	-1.5
CCOC(=O)c1[nH]c(C)c(C(=O)OCC)c1C	146.1
CCn1cc(CN2CCN(C(=O)c3ccnc(N4CCOCC4)c3)CC2)c(C)n1	14.0
COc1ccc(C)cc1-n1c(SCC(=O)O)nnc1C(C)OC (stereo not given)	18.6
Cc1ccnc(CC(C)N(C)C(=O)c2ccc3nccn3c2)c1 (stereo not given)	-1.2
COc1cc(=O)n2c(c1C(=O)Nc1cnc3n1CCCC3)CCNCC2	1.0
Cc1cc(F)ccc1NC(=O)CN[C@@H]1C[C@H]2CC[C@@H]1C2	-4.8
O=C(Nc1ccncc1)Nc1ccc(-c2nc(N3CCOCC3)nc(N3C4CCC3COC4)n2)cc1	-74.0*
SMILES	Tg IFNy HTS
Cc1ccc(C2c3[nH]c4ccccc4c3CCN2C(=O)c2ccccc2Br)cc1 (stereo not given)	43.0
COc1ccc(-c2nc(Cn3ccn4nc(-c5ccc(Cl)cc5)cc4c3=O)c(C)o2)c(OC)c1	149.6
CNC(=O)[C@H]1C[C@@H]2CN(Cc3ccoc3)C[C@@H]2N1C	-1.7
COc1ccc(C(=O)NCCc2csc(-c3ccc(F)cc3)n2)c(OC)c1	-96.7*
CCc1cc2ccc(C)cc2nc1SCC(=O)NCCc1ccccc1	-39.5
NCCc1cc(N2CCCC(c3ccccc3)CC2)ncn1 (stereo not given)	-5.6
CS(=O)(=O)N1CCc2c(nc(C3CCN(C(=O)C4CCCCC4)C3)[nH]c2=O)C1 (stereo not given)	24.6
CC(=O)Nc1ccc(C(=O)N(C2CCCC2)C2(C(=O)NCc3ccccc3)CCN(C(C)=O)CC2)cc1	139.0
COc1ccc(-n2c(C)c([N+](=O)[O-])c3ccc(O)cc32)cc1	-77.3*
CCOC(=O)c1nn(Cc2ccccc2)c2c1CN(C(=O)Cc1cccs1)CC2	-43.3
CCc1ccc(-n2nnc(C(=O)N3CCC(N4CCCCC4)CC3)c2-c2ccncc2)cc1	-9.0
Cn1cc(-c2nc3c(c(NC4CC4)n2)CN(S(=O)(=O)c2cccc(F)c2)CC3)cn1	-73.9*
COc1cc2c(=O)c(-c3ccc(O)cc3)coc2cc1O	-56.3
COc1ccc(Br)cc1CNC(=O)c1nc(Nc2ccc(C)cc2)c2ccccc2n1	-47.4
Cc1cc(C)c2cc(C(=O)Nc3ccc(OC(F)(F)F)cc3)[nH]c2c1	38.6
O=C(CCC1CCCC1)N1CCC2(CC1)Nc1cc(F)ccc1-n1cccc12	-53.2
CCc1nnc(-c2coc(S(=O)(=O)N3CCC(N4CCCCC4)CC3)c2)o1	13.1
O=C(Nc1cccc(-c2nc3ccccc3s2)c1)c1cccc2ccccc12	-7.2
Cc1ccccc1-c1ccc2c(c1)O[C@H](CN(C)C(=O)Nc1ccc(C(F)(F)F)cc1)[C@@H](C)CN([C@H](C)CO)S2(=O)=O	-97.1*
OC1C[C@H]2CC[C@@H](C1)N2c1nc(-c2cccnc2)nc2c1CNC2 (stereo not given in full)	-7.2
CN1CCN(CCOc2ccc(C(=O)O)cc2)CC1	62.9
CN1C(=O)CCc2cc(NS(=O)(=O)c3ccc(Cl)c(Cl)c3)ccc21	-87.4*
OCCCCn1cnc(-c2ccccc2)c1-c1ccc2cccc(Cl)c2n1	-88.5*
Cc1cc(Cl)ccc1OCCCC(=O)N1CCN(C)CC1	15.5
CCCCc1ncc(C2CC(=O)Nc3c2cnn3CCC(C)C)[nH]1 (stereo not given)	7.7
